Reference: the supplement of paper PMC10849652
The full data set covers some 8,800 targets. This sample favours those with a hit. About 0.5% of all pairs of compound and target were hits. A number with no mark means an inactive call.

What was measured:
Assay in all cases: log2 fold change, soluble protein after heating vs DMSO (PISA); higher = thermal stabilisation; K562 lysate, 10 uM; active = over 0.2 and 3.5 SD of the protein, either way, in both replicates (recomputed)
lapatinib = compound: CS(=O)(=O)CCNCc1ccc(-c2ccc3ncnc(Nc4ccc(OCc5cccc(F)c5)c(Cl)c4)c3c2)o1 [lapatinib]
Summary of the method: (§1)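 Pellets of K562 cells were dounce-homogenised in PBS pH 7.4 with 1 mM MgCl2, and the crude extract was held at 1 mg/mL protein for a 30 min treatment with 10 μM compound. Aliquots were heated for 3 min over 48°C-58°C and pooled before NP-40 was added to 0.5% at 4°C. The supernatant from 21,000xg for 90 min was quantified by TMTpro 16plex LC-MS/MS with channel sums equalised. Values are reported from duplicates as log-two fold change in thermal stability relative to solvent controls.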

pictilisib = compound: CS(=O)(=O)N1CCN(Cc2cc3nc(-c4cccc5[nH]ncc45)nc(N4CCOCC4)c3s2)CC1 [pictilisib]
Summary of the method: as §1

crizotinib = compound: C[C@@H](Oc1cc(-c2cnn(C3CCNCC3)c2)cnc1N)c1c(Cl)ccc(F)c1Cl [crizotinib]
Summary of the method: as §1

[1] = compound: C[C@H](C1=CC=C(C=C1)C(=O)NC2=C3C=CNC3=NC=C2)N
Summary of the method: as §1

duvelisib = compound: C[C@H](Nc1ncnc2nc[nH]c12)c1cc2cccc(Cl)c2c(=O)n1-c1ccccc1 [duvelisib]
Summary of the method: as §1

gandotinib = compound: Cc1cc(Nc2cc(CN3CCOCC3)c3nc(C)c(Cc4ccc(Cl)cc4F)n3n2)n[nH]1 [gandotinib]
Summary of the method: as §1

tozasertib = compound: Cc1cc(Nc2cc(N3CCN(C)CC3)nc(Sc3ccc(NC(=O)C4CC4)cc3)n2)n[nH]1 [tozasertib]
Summary of the method: as §1

doramapimod = compound: Cc1ccc(-n2nc(C(C)(C)C)cc2NC(=O)Nc2ccc(OCCN3CCOCC3)c3ccccc23)cc1 [doramapimod]
Summary of the method: as §1

bafetinib = compound: Cc1ccc(NC(=O)c2ccc(CN3CC[C@H](N(C)C)C3)c(C(F)(F)F)c2)cc1Nc1nccc(-c2cncnc2)n1 [bafetinib]
Summary of the method: as §1

[2] = compound: Cc1cccc(CC(=O)N2CCc3c2ccc(-c2cn(C)c4ncnc(N)c24)c3F)n1
Summary of the method: as §1

nilotinib = compound: Cc1cn(-c2cc(NC(=O)c3ccc(C)c(Nc4nccc(-c5cccnc5)n4)c3)cc(C(F)(F)F)c2)cn1 [nilotinib]
Summary of the method: as §1

[3] = compound: Cc1nc(Nc2n[nH]c3c2CN(C(=O)N[C@H](CN(C)C)c2ccccc2)C3(C)C)c2sccc2n1
Summary of the method: as §1

dasatinib = compound: Cc1nc(Nc2ncc(C(=O)Nc3c(C)cccc3Cl)s2)cc(N2CCN(CCO)CC2)n1 [dasatinib]
Summary of the method: as §1

[4] = compound: Cc1ncc(-c2ccnc(Nc3ccc(S(C)(=O)=O)cc3)n2)n1C(C)C
Summary of the method: as §1

[5] = compound: Cn1cc(-c2ccc3c(c2)CCN3C(=O)Cc2cccc(C(F)(F)F)c2)c2c(N)ncnc21
Summary of the method: as §1

quisinostat = compound: Cn1cc(CNCC2CCN(c3ncc(C(=O)NO)cn3)CC2)c2ccccc21 [quisinostat]
Summary of the method: as §1

tipifarnib = compound: Cn1cncc1[C@@](N)(c1ccc(Cl)cc1)c1ccc2c(c1)c(-c1cccc(Cl)c1)cc(=O)n2C [tipifarnib]
Summary of the method: as §1

[6] = compound: NC(=O)Nc1cc(-c2cccc(F)c2)sc1C(=O)N[C@H]1CCCNC1
Summary of the method: as §1

[7] = compound: NC(=O)c1cnc(N[C@@H]2CCCC[C@@H]2N)nc1Nc1cccc(-n2nccn2)c1
Summary of the method: as §1

[8] = compound: NC1(c2ccc(-c3nc4ccn5c(=O)[nH]nc5c4cc3-c3ccccc3)cc2)CCC1
Summary of the method: as §1

Sequence of UniProt Q9H2V7 (Q9H2V7 whole entry, looked up): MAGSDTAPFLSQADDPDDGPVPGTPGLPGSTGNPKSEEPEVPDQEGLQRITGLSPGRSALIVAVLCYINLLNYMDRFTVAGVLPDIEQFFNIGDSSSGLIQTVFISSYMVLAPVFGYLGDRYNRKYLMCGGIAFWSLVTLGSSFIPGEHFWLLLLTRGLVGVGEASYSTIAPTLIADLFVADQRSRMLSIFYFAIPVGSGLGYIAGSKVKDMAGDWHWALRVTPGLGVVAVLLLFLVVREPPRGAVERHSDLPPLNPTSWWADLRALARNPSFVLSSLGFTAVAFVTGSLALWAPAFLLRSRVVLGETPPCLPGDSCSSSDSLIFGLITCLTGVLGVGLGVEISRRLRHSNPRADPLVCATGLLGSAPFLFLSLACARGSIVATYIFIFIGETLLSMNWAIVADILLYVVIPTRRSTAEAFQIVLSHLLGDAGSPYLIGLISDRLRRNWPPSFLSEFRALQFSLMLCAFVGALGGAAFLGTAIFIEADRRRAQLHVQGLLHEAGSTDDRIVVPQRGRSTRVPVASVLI
Sequence of UniProt Q96SB4 (Q96SB4 whole entry, looked up): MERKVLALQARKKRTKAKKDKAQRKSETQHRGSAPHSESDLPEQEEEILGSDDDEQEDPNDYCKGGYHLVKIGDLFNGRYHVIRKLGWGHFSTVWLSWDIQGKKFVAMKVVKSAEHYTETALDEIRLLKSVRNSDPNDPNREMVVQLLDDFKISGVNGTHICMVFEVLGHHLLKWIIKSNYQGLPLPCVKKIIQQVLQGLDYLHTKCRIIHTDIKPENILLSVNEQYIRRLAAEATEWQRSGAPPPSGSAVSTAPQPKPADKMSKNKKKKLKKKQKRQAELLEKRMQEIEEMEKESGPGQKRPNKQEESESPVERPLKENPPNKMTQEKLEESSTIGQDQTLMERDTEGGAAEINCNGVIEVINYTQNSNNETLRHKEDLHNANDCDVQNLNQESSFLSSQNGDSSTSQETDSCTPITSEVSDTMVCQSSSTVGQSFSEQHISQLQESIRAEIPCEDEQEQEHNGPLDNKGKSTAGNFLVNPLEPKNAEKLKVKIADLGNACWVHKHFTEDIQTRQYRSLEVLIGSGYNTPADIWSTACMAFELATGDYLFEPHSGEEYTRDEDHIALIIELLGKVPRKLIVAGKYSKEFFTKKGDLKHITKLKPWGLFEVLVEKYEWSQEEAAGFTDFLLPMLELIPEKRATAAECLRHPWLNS
Sequence of UniProt Q14542 (Q14542 whole entry, looked up): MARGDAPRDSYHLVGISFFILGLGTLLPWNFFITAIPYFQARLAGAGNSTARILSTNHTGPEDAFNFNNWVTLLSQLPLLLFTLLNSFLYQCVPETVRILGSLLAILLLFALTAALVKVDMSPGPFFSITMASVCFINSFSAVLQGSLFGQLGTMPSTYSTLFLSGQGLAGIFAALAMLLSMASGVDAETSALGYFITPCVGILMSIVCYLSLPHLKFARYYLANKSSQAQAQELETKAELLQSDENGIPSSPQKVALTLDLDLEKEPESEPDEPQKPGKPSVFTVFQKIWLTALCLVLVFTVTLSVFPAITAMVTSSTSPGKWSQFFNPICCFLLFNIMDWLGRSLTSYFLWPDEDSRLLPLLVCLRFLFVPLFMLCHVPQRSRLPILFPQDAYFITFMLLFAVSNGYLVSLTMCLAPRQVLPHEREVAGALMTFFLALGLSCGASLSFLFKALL
Sequence of UniProt Q9NRP7 (Q9NRP7 whole entry, looked up): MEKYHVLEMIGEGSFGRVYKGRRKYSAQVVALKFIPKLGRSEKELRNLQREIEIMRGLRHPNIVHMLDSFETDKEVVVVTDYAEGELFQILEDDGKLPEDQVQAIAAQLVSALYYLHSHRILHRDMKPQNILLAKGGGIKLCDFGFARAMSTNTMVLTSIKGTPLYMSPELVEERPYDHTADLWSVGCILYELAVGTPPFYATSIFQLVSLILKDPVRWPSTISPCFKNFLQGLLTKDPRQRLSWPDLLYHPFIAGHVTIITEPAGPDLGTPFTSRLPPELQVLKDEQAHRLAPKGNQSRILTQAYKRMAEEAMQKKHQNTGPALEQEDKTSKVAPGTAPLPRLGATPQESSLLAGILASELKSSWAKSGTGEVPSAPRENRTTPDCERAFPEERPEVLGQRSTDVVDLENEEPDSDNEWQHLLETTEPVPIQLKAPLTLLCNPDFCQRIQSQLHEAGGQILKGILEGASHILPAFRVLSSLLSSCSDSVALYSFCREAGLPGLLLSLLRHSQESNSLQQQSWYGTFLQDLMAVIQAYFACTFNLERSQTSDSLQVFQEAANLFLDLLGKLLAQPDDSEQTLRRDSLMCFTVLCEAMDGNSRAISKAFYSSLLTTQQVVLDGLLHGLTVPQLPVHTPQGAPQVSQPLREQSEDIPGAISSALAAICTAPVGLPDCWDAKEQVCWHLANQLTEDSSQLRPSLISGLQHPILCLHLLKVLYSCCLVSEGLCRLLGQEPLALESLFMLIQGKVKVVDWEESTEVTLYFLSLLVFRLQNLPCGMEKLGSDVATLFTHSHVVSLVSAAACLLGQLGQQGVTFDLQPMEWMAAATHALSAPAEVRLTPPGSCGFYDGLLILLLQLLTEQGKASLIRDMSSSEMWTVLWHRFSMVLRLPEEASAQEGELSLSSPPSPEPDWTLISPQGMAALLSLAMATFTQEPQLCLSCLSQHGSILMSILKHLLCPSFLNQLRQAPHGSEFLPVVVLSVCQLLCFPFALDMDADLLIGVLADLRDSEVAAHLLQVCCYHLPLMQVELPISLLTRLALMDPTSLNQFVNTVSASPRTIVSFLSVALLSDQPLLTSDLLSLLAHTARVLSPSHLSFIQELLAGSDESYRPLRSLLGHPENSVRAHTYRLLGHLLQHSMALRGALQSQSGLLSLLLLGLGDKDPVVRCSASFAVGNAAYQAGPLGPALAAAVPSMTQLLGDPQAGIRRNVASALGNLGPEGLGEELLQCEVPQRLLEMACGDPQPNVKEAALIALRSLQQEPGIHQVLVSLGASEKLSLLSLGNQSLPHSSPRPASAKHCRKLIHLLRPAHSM
Sequence of UniProt Q9UL54 (Q9UL54 whole entry, looked up): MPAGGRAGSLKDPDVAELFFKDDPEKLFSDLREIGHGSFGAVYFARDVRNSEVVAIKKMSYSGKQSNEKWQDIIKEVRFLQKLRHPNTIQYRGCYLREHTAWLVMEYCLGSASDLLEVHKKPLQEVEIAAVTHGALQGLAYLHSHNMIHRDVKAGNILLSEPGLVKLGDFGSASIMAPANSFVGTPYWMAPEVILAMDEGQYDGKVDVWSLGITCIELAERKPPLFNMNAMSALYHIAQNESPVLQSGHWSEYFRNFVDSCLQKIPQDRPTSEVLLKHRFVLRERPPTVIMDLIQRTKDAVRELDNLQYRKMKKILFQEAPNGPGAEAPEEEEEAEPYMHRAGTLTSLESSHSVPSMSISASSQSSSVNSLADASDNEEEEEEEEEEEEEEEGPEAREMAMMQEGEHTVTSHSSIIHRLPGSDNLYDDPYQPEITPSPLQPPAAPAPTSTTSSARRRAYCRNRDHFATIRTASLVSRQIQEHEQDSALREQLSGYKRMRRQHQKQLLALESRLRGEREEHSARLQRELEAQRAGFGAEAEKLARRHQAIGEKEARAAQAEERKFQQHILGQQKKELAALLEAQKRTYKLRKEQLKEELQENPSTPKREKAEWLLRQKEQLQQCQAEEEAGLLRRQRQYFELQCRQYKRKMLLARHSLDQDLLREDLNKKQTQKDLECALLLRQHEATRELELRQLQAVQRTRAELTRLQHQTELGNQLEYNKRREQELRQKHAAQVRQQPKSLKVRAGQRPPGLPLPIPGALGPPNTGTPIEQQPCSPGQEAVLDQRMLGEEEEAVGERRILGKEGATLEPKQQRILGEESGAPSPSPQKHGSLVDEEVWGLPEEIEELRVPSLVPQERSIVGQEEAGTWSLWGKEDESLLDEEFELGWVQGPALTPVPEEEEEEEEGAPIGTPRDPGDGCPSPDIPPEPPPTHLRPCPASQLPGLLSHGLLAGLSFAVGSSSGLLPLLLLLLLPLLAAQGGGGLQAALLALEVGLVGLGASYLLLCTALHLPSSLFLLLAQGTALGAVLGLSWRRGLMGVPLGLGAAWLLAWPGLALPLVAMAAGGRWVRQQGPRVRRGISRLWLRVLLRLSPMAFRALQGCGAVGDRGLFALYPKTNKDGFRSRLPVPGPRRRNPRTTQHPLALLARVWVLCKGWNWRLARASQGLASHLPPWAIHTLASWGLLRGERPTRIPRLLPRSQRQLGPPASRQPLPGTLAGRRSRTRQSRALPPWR
Sequence of UniProt Q7L8J4 (Q7L8J4 whole entry, looked up): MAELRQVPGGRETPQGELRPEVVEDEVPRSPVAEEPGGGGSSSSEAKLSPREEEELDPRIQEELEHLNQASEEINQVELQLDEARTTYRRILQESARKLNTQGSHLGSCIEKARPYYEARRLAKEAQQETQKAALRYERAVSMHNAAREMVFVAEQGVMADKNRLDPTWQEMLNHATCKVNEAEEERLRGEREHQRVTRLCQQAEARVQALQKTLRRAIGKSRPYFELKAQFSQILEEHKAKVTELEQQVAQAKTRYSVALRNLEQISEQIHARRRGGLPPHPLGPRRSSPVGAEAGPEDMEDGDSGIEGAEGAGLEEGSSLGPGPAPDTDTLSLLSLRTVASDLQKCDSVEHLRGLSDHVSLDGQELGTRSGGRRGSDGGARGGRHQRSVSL
Sequence of UniProt O00161 (O00161 whole entry, looked up): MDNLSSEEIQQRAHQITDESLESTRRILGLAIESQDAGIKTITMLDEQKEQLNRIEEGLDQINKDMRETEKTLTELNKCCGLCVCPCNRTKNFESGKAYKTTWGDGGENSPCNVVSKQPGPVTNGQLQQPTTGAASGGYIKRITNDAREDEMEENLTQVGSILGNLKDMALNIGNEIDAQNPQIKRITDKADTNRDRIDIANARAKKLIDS
Sequence of UniProt Q9Y3B4 (Q9Y3B4 whole entry, looked up): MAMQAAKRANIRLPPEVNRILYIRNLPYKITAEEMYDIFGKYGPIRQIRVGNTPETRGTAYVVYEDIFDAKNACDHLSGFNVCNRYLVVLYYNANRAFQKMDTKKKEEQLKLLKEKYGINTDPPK
Sequence of UniProt Q96KF7 (Q96KF7 whole entry, looked up): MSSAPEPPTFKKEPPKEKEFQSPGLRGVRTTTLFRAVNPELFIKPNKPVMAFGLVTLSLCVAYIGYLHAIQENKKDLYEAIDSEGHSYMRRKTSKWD

| Target | log2 fold change (lapatinib) | log2 fold change (pictilisib) | log2 fold change (crizotinib) | log2 fold change [1] | log2 fold change (duvelisib) | log2 fold change (gandotinib) | log2 fold change (tozasertib) | log2 fold change (doramapimod) | log2 fold change (bafetinib) | log2 fold change [2] | log2 fold change (nilotinib) | log2 fold change [3] | log2 fold change (dasatinib) | log2 fold change [4] | log2 fold change [5] | log2 fold change (quisinostat) | log2 fold change (tipifarnib) | log2 fold change [6] | log2 fold change [7] | log2 fold change [8] |
| --- | --- | --- | --- | --- | --- | --- | --- | --- | --- | --- | --- | --- | --- | --- | --- | --- | --- | --- | --- | --- |
| SPNS1 (UniProt Q9H2V7) | 0.025 | -0.038 | -0.004 | -0.042 | 0.04 | 0.032 | -0.073 | 0.014 | -0.054 | 0.052 | 0.04 | -0.025 | 0 | -0.017 | 0.028 | -0.039 | 0.069 | -0.032 | 0.013 | -0.005 |
| SSB (UniProt P05455) | -0.024 | 0.015 | 0.046 | 0.05 | -0.01 | -0.03 | 0.009 | -0.032 | 0.017 | -0.036 | -0.013 | -0.014 | -0.008 | 0.006 | -0.018 | 0.099 | 0.022 | 0.001 | -0.013 | 0.012 |
| TAOK2 (UniProt Q9UL54) | -0.049 | -0.054 | -0.081 | -0.136 | -0.002 | 0.07 | -0.026 | 0.046 | -0.004 | 0.261 | 0.033 | -0.069 | -0.231 | 0.012 | 0.052 | -0.516 (active) | 0.033 | 0.022 | -0.008 |  |
| SRPK1 (UniProt Q96SB4) | -0.006 | 0.008 | -0.089 | 0.1 | 0.025 | 0.17 | -0.016 | 0.233 | -0.028 | -0.054 | -0.002 | 0.069 | -0.01 | -0.03 | 0.017 | -0.108 | -0.03 | 0.283 (active) | -0.021 | -0.069 |
| SNAP23 (UniProt O00161) | 0.005 | -0.035 | 0.067 | 0.034 | -0.004 | 0.007 | 0.005 | 0.002 | 0.059 | -0.05 | 0.001 | 0.015 | 0.045 | -0.013 | 0 | 0.035 | 0.036 | -0.019 | -0.016 | 0.031 |
| SMIM8 (UniProt Q96KF7) | -0.053 | -0.079 | -0.041 | -0.146 | 0.019 | 0.128 | -0.038 | -0.059 | -0.035 | 0.018 | 0.059 | -0.018 | 0.032 | 0.055 | -0.023 | 0.084 | -0.033 | -0.02 | -0.045 | -0.013 |
| SPAG5 (UniProt Q96R06) | 0.013 | -0.004 | -0.056 | -0.016 | 0.038 | -0.11 | 0.029 | 0.036 | -0.044 | 0.058 | 0.026 | -0.013 | -0.006 | 0.001 | 0.02 | -0.051 | -0.045 | 0.001 | 0.004 | -0.008 |
| SH3BP5L (UniProt Q7L8J4) | 0.006 | -0.004 | -0.01 | -0.05 | 0.001 | 0.031 | 0.098 | -0.044 | 0.001 | 0.015 | -0.056 | 0.037 | -0.023 | 0.04 | -0.025 | 0.007 | -0.01 | 0.007 | 0.013 | -0.033 |
| SLC27A2 (UniProt O14975) | 0.063 | -0.049 | -0.092 | -0.067 | 0.031 | 0.286 | 0.117 | 0.064 | 0.015 | -0.014 | 0.056 | -0.027 | 0.038 | -0.053 | -0.011 | -0.078 | 0.031 | -0.06 | -0.033 | 0.029 |
| SLC29A2 (UniProt Q14542) | -0.006 | 0.04 | -0.068 | -0.558 (active) | 0.083 | 0.159 | 0.035 | -0.023 | 0.045 | 0.146 | 0.083 | 0.095 | 0.029 | 0.058 | 0.037 | -0.242 | 0.048 | 0.088 | -0.037 | -0.021 |
| STK36 (UniProt Q9NRP7) | -0.213 | -0.007 | -0.833 | -0.551 | 0.191 | 0.284 | 0 | 0.202 | -0.322 | 0.398 | 0.081 | -0.179 | -0.142 | -0.02 | -0.113 | -1.31 (active) | -0.059 | 0.059 | 0.117 | -0.265 |
| SUZ12 (UniProt Q15022) | 0.015 | 0.043 | -0.021 | 0.048 | -0.016 | 0.027 | 0.006 | 0 | -0.113 | 0.009 | 0.03 | -0.025 | 0.037 | -0.013 | -0.008 | -0.005 | 0.016 | -0.007 | -0.013 | -0.026 |
| SMG1 (UniProt Q96Q15) | -0.025 | -0.05 | -0.019 | 0.002 | 0.003 | -0.105 | 0.024 | 0.015 | -0.057 | 0.049 | -0.029 | 0.026 | -0.021 | 0.038 | 0.006 | -0.05 | -0.028 | 0.061 | 0 | -0.032 |
| SF3B6 (UniProt Q9Y3B4) | -0.01 | -0.083 | -0.008 | 0.009 | 0.059 | -0.069 | -0.188 | 0.047 | -0.009 | -0.058 | 0.045 | 0.013 | -0.036 | -0.028 | -0.038 | 0.016 | 0.021 | 0 | -0.054 | -0.03 |
| SP1 (UniProt P08047) | 0.077 | 0.009 | 0.022 | -0.024 | -0.063 | 0.056 | -0.049 | 0.095 | -0.027 | 0.031 | -0.035 | -0.02 | -0.028 | 0.117 | -0.019 | 0.055 | -0.031 | -0.02 | 0.008 | 0.005 |
| SYNE2 isoform 2 (UniProt Q8WXH0) | -0.082 | -0.103 | 0.058 | -0.93 (active) | 0.073 | 0.296 | -0.003 | 0.183 | -0.194 | 0.397 | 0.086 | -0.034 | 0.032 | -0.002 | -0.024 | -0.176 | 0.005 | -0.043 | -0.021 | -0.091 |
